VDR inh – inhibitors of human vitamin D receptor; AID 504847; VDR-SRC2-3 peptide fluorescence polarization, 2 h; 400,000 tested, 0.93% active; P11473; Potency, µM, for inactives: max response, negative = inhibition, hits mostly inhibitors; further: on the % scale 0 is the no-effect control and ±100 the full control effect
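VDR–SRC2-3 interaction, FP format. Cmpds 23 nl via pintool, brief spin, 2 h ambient incubation.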
PLK1 PBD inh – inhibitors of human PLK1 polo-box domain binding | Potency, µM, for the others: max response, negative = inhibition, hits mostly inhibitors | 360,000 tested, 2.8% active | P53350 | Plk1 PBD binding of FITC phosphopeptide, fluorescence polarization; further: series mostly up to about 57 µM; on the % scale 0 is the no-effect control and ±100 the full control effect; nearly all actives have a fitted effect of over 65% in size
Target sequence (P53350 whole entry, looked up, the tested form may be a part): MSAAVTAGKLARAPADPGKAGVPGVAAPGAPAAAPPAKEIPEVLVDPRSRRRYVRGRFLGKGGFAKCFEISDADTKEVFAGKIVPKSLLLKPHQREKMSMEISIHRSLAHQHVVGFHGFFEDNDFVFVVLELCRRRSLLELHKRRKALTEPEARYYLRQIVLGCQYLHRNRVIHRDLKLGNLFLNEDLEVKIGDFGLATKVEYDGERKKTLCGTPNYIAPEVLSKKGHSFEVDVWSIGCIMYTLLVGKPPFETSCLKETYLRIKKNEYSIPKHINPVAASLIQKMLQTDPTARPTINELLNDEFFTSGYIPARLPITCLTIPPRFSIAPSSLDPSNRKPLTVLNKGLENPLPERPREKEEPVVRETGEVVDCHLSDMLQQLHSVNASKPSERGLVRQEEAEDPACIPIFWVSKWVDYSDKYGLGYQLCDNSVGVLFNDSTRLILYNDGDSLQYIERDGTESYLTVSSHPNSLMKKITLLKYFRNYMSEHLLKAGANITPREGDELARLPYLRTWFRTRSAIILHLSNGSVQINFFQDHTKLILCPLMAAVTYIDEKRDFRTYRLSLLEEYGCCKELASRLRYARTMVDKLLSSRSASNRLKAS
HP1b binding inh – HP1-beta chromodomain-methylated histone interaction inhibition; P83916; AlphaScreen HP1-beta / biotin-H3K9me3 peptide binding; Potency, µM (top dose mostly 114 µM), inactives show at the top dose activity change, negative = inhibition, usual class: inhibitors; 390,000 tested, 0.56% active; further: nearly all actives have a fitted effect of over 70% in size
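AlphaScreen: HP1-beta (50 nM) preformed 30 min with biotin-H3(1-18)K9me3 peptide (50 nM) in PBS pH 7.4, 0.01% Tween-20. Compound added for 30 min at RT, then streptavidin donor/nickel chelate acceptor beads (10 ug/mL) for 30 min.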
L3MBTL1 block – blocks human L3MBTL1. Potency, µM (series often up to 57.1 µM), without a hit: top-dose activity, negative = inhibition, hits mostly inhibitors. AlphaScreen L3MBTL1–H3K9me1 peptide binding. 230,000 tested, 0.66% active. Q9Y468. AID 485360; further: on the % scale 0 is the no-effect control and ±100 the full control effect; nearly all actives have a fitted effect of over 60% in size
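Read-out is AlphaScreen signal from streptavidin donor and nickel chelate acceptor beads (10 ug/mL final each) bridging L3MBTL1 (50 nM) and biotinylated K9-monomethylated H3(1-15) peptide (75 nM), after 30 min compound exposure at room temperature.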
BAZ2B inh – inhibitors of human BAZ2B bromodomain | Q9UIF8 | AlphaScreen BAZ2B-H3K14Ac peptide displacement | Potency, µM (top dose mostly 114 µM), without a hit: at the highest dose activity change, negative = inhibition, actives largely listed as inhibitors | 360,000 tested, 4.4% active; further: on the % scale 0 is the no-effect control and ±100 the full control effect; nearly all actives have a fitted effect of over 60% in size
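Inhibition is scored as reduced AlphaScreen emission. The BAZ2B/b-H3(5-23)K14Ac complex (50 nM each) in PBS pH 7.4, 0.01% Tween-20 meets compound (up to 110 uM) for 30 min at RT before bead addition.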
JMJD2A Tudor inh – blocks the human JMJD2A Tudor domain; O75164; AlphaScreen JMJD2A-Tudor / H3K4me3 peptide binding; Potency, µM (series often up to 114 µM), for inactives: top-dose activity change, negative = inhibition, most hits filed as inhibitors; 390,000 tested, 4.4% active; AID 504339; further: on the % scale 0 is the no-effect control and ±100 the full control effect; nearly all actives have a fitted effect of over 50% in size
TbPYK inh – Trypanosoma brucei pyruvate kinase inhibition, cherry-pick confirmation; recombinant TbPYK, Kinase-Glo ATP luminescence; 890 tested, 67% active; shares compounds with PLK1 PBD inh; Potency, µM (top dose mostly 76.9 µM), inactives show at the highest dose activity change, negative = inhibition, most hits filed as inhibitors; further: on the % scale 0 is the no-effect control and ±100 the full control effect; nearly all actives have a fitted effect of over 70% in size
TbPYK orthogonal – TbPYK inhibition, orthogonal confirmation; AID 720584; shares compounds with PLK1 PBD inh; recombinant TbPYK, ADP-Glo luminescence, 60 min; Potency, µM (top dose mostly 76.9 µM), for inactives: at the highest dose activity change, negative = inhibition, usual class: inhibitors; 890 tested, 62% active; further: on the % scale 0 is the no-effect control and ±100 the full control effect; nearly all actives have a fitted effect of over 75% in size
* marks the source's active call; other numbers are inactive results; [ ] = remark or other dose. Most compounds without a hit are left out; they make up all but 6.9% or so of the library. The call rests on the fitted dose curve; in most records, active means well fitted curve in the direction sought with a large enough effect; inconclusive means small, poorly fitted or top-dose-only effect, or another doubt; inactive means no such curve, though single readings can be large; an effect the other way counts as inactive or inconclusive. Potency means the concentration at half of the fitted maximal effect.

Screening CCCS(=O)(=O)c1cscc1NC(=O)c1c(-c2c(F)cccc2Cl)noc1C returned VDR inh -4%, PLK1 PBD inh 4%, HP1b binding inh 12%, L3MBTL1 block 3%, BAZ2B inh 3%, JMJD2A Tudor inh inconclusive, TbPYK inh 13µM* and TbPYK orthogonal 14µM*.
Screening O=[N+]([O-])c1cc(-c2ccc(C(=S)N3CCOCC3)o2)ccc1Cl returned VDR inh 10µM*, PLK1 PBD inh 2.7µM*, HP1b binding inh 10µM*, L3MBTL1 block -25%, BAZ2B inh 32µM*, JMJD2A Tudor inh 40µM*, TbPYK inh 16µM* and TbPYK orthogonal 16µM*.
For c1ccc(Cc2nnc3sc(-c4ccncc4)nn23)cc1 the results were VDR inh 4%, PLK1 PBD inh inconclusive, HP1b binding inh -26%, L3MBTL1 block -5%, BAZ2B inh -3% and JMJD2A Tudor inh -12%.
Screening CCN1CCN(CC(O)COCC2COc3ccccc3O2)CC1 (stereo not drawn) returned VDR inh -2%, PLK1 PBD inh -2%, HP1b binding inh 20%, L3MBTL1 block -24%, BAZ2B inh -25% and JMJD2A Tudor inh -5%.
`CCOC(=O)CCSc1nc(N2CCOCC2)c2c(c1C#N)CC(C)(C)OC2` gave VDR inh -8%, PLK1 PBD inh -10%, HP1b binding inh -22%, BAZ2B inh 8%, JMJD2A Tudor inh 8%, TbPYK inh 11µM* and TbPYK orthogonal 11µM*.
CN(C)c1ccc(/C=C/c2ccc3c4ccccc4ccc3[n+]2-c2ccccc2)cc1 was read as VDR inh 46%, PLK1 PBD inh -15%, HP1b binding inh 11µM*, L3MBTL1 block inconclusive, BAZ2B inh 7.9µM*, JMJD2A Tudor inh 8.9µM*, TbPYK inh 32µM* and TbPYK orthogonal 7%.
`S=C1SCN(Cc2ccccc2)CN1Cc1ccco1` gave PLK1 PBD inh 12µM*, TbPYK inh inconclusive and TbPYK orthogonal inconclusive.
Screening CC1=C(C(=O)OC(C)C)C(c2ccc(Cl)cc2)n2c(sc(=Cc3ccc(OCC(=O)O)cc3)c2=O)=N1 (stereo not drawn) returned PLK1 PBD inh -20%.
For COc1ccc(CN(C)C(=O)Cn2ccsc2=N)cc1OC the results were VDR inh 8%, PLK1 PBD inh inconclusive, HP1b binding inh 16%, BAZ2B inh 3% and JMJD2A Tudor inh -14%.
Screening CCOC(=O)/C(=C/Nc1ccc(F)cc1)[N+](=O)[O-] returned VDR inh -17%, PLK1 PBD inh -13%, HP1b binding inh 24%, L3MBTL1 block 5%, BAZ2B inh -4% and JMJD2A Tudor inh -4%.
COc1ccccc1CNC(=O)Cn1c(=O)ccc2cc(S(=O)(=O)N3CCCC3)ccc21 was read as VDR inh 5%, HP1b binding inh 21%[57 µM], BAZ2B inh 4% and JMJD2A Tudor inh -11%.
CCOc1ccc(CCNC(=O)NCc2noc3ccc(C)cc23)cc1 was read as VDR inh 2%, HP1b binding inh 31%, BAZ2B inh -35% and JMJD2A Tudor inh -15%.
CCCC[C@H](NC(=O)[C@H](CO)NC(=O)[C@H](Cc1ccc(O)cc1)NC(=O)[C@H](CO)NC(C)=O)C(=O)N[C@@H](CCC(=O)O)C(=O)N[C@@H](Cc1cnc[nH]1)C(=O)N[C@H](Cc1ccccc1)C(=O)N[C@@H](CCCNC(=N)N)C(=O)N[C@@H](Cc1c[nH]c2ccccc12)C(=O)NCC(=O)N[C@@H](CCCCN)C(=O)N1CCC[C@H]1C(=O)N[C@H](C(N)=O)C(C)C was read as VDR inh 1%.
COc1ccc2nc3cccc(OC)c3nc2c1 was read as VDR inh -18%, PLK1 PBD inh inconclusive, HP1b binding inh 34%, BAZ2B inh inconclusive and JMJD2A Tudor inh -9%.
For O=c1c2sccc2[nH]c(=S)n1Cc1ccccc1 the results were VDR inh -6%, PLK1 PBD inh -20%, HP1b binding inh 27%, L3MBTL1 block -2%, BAZ2B inh 10%, JMJD2A Tudor inh -23%, TbPYK inh 14µM* and TbPYK orthogonal 7.1µM*.
`CC(OC(=O)C1=Cc2ccccc2OC1)C(=O)NCC1CCCO1` (stereo not drawn) gave VDR inh inconclusive, PLK1 PBD inh 12µM*, HP1b binding inh inconclusive, JMJD2A Tudor inh 22µM*, TbPYK inh -7% and TbPYK orthogonal -7%.
COc1ccc(NC(=O)COC(=O)Cn2nnc3ccccc32)cc1 was read as VDR inh 6%, PLK1 PBD inh -3%, HP1b binding inh 37%, L3MBTL1 block -24%, BAZ2B inh -5% and JMJD2A Tudor inh -10%.
`CCOC(=O)CCc1c(C)nc(SCC(=O)O)c(C#N)c1C` gave VDR inh inconclusive, PLK1 PBD inh -20%, HP1b binding inh 11%, L3MBTL1 block 2%, BAZ2B inh 9%, JMJD2A Tudor inh 25µM*, TbPYK inh 2.2µM* and TbPYK orthogonal 7.1µM*.
CCCCc1ccc(NC2=NCC(=O)N2CCc2ccccc2)cc1 was read as VDR inh 20%, PLK1 PBD inh -1%, HP1b binding inh 56%, L3MBTL1 block 11%, BAZ2B inh 11% and JMJD2A Tudor inh -5%.
Screening COc1ccc(Cn2c(=S)[nH]c3ccsc3c2=O)cc1 returned VDR inh -10%, PLK1 PBD inh -10%, HP1b binding inh 52%, L3MBTL1 block 4%, BAZ2B inh 7%, JMJD2A Tudor inh -25%, TbPYK inh 5µM* and TbPYK orthogonal 5.6µM*.
`CC1=C(C(=O)OCC(Cl)(Cl)Cl)N2C(=O)C(NC(=O)Cc3ccccc3)C2SC1` (stereo not drawn) gave VDR inh -10%, PLK1 PBD inh -29%, HP1b binding inh 21%, L3MBTL1 block inconclusive, BAZ2B inh 2% and JMJD2A Tudor inh -6%.
